# Laboratory results: PubChem BioAssay AID1347165 (National Center for Advancing Translational Sciences (NCATS), 2019)
# Screen size: about 220,000 compounds; about 5,700 (2.6%) were called active. Roughly 18% stayed inconclusive and do not appear here. Calls come from the whole dose curve; as a rule, active = well fitted inhibition curve with a large enough effect; inconclusive = small, poorly fitted or top-dose-only effect; inactive = no such curve, though single readings can be large or run the other way. This excerpt belongs to a sample that is enriched for actives.
# Target: Lysine-specific demethylase 5B (Homo sapiens) (UniProt Q9UGL1)
# Sequence (Q9UGL1 whole entry, looked up): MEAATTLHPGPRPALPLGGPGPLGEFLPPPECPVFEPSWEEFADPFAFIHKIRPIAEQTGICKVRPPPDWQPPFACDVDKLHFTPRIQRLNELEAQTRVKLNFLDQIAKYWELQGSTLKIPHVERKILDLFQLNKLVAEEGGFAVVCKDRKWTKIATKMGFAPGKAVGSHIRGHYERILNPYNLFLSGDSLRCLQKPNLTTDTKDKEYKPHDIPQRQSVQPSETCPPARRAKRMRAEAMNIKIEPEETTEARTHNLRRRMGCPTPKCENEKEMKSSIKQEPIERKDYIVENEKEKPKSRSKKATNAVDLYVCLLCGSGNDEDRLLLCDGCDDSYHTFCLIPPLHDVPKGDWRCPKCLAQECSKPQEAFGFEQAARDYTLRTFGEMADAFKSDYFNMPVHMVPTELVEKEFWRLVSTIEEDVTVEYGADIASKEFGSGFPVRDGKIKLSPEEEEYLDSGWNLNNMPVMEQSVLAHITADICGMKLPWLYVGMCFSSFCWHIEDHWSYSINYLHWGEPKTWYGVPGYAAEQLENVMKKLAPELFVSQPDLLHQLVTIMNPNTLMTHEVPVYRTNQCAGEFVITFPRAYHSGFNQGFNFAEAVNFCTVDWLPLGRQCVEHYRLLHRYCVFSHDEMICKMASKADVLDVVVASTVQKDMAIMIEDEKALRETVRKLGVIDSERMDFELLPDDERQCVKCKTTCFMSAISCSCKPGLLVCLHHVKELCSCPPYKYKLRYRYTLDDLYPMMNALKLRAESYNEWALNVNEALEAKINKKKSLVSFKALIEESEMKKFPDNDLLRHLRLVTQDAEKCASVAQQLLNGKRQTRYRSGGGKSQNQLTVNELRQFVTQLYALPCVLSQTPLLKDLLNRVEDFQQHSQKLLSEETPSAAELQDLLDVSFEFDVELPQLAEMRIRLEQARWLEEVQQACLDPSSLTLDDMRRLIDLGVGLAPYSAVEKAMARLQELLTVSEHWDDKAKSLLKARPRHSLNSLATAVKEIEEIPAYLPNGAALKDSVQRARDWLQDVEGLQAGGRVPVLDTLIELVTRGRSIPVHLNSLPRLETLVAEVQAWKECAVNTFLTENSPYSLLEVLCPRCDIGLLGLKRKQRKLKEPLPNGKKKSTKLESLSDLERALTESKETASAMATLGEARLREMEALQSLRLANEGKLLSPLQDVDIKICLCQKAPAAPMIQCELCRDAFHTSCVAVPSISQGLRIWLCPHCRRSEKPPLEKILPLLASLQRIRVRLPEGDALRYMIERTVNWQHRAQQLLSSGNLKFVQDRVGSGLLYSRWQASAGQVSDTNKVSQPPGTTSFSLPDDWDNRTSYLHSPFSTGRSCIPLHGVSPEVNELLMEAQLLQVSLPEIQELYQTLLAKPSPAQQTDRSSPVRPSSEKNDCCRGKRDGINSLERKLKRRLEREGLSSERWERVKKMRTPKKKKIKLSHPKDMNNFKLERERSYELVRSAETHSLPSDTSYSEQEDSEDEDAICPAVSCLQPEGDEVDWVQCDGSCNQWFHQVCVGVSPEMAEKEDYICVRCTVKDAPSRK
# Assay: Primary screen for KDM5B Histone Demethylases FDH-coupled qHTS; note: nearly all actives have a fitted effect of over 70% in size; for activity change, negative = inhibition: 0% is about no effect
# Conditions: FDH-coupled NADH fluorescence (FDH is formaldehyde dehydrogenase); series mostly up to 57.7 µM; activity change, negative = inhibition: at the top concentration
# Procedure, shortened: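 Inhibition is measured as reduced NADH fluorescence generation from FDH coupling to formaldehyde release. Truncated KDM5BΔAP at 200 nM final acts on H3K4me3 peptide (12.5 µM in substrate mix) in pH 7.5 HEPES buffer with Tween-20, 30 min, room temperature.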
# Potency is the fitted concentration of half-maximal effect.
SMILES,"activity change, negative = inhibition",Potency
O=C1COc2ccc(Nc3ccccc3F)nc2CN1Cc1ccccc1F,–,35.5 µM (active)
Cc1ccc(C)n1-c1c(C(=O)NCCN2CCOCC2)sc2ncccc12,-13.7% (inactive),–
O=C(Cn1c(=O)c2c(ncn2C2CCCC2)n(Cc2ccccc2)c1=O)NC1CCS(=O)(=O)C1 (stereo not drawn),7.86% (inactive),–
O=C(O)Cn1ccc2cc(OCCc3cccc(-c4cccnc4)c3)cnc21,–,35.5 µM (active)
Cc1nc2ccc(C(=O)NCCCOCC3CC3)cc2nc1C,3.23% (inactive),–
COc1ccc(S(=O)(=O)N2CCC(C)CC2)c2cccnc12,12.9% (inactive),–
Cc1ccc(Cc2nn3c(SCC(=O)Nc4ccccc4C(F)(F)F)nnc3[nH]c2=O)cc1,0.896% (inactive),–
C[S+](=O)([O-])c1ccc(-c2cnc3n[nH]c(-c4ccccc4)c3n2)cc1,–,35.5 µM (active)
CCOC(=O)C1=C(N)Oc2c(oc(CO)cc2=O)C1c1ccccc1C(F)(F)F (stereo not drawn),-9.02% (inactive),–
Oc1c(-c2ccccc2)nc2sc3c(c2c1-c1ccccc1)CCCC3,-25.6% (inactive),–
O=C(Nc1cccnc1)[C@@H]1C[C@@H](c2ccc(F)cc2)N([S+](=O)([O-])c2ccccc2)C1,-8.21% [at 86.2 µM] (inactive),–
CN(C(=O)Cn1nc(Cc2cccnc2)c2ccccc2c1=O)c1ccccc1Cl,4.77% (inactive),–
Cc1ccc(C2(O)CCN(C(=O)c3ccccc3-c3nn[nH]n3)CC2)nc1,-17.5% (inactive),–
COc1ccccc1-c1cc(C(=O)NCc2cnn(C)c2)c2c(c1)N(C)CCO2,–,28.2 µM (active)
O=[N+]([O-])c1ccc(/C=N/OCc2cc(F)cc3cccnc23)cc1,16.7% (inactive),–
Cc1[nH]c2ccccc2c1C(=O)C(=O)NC1CCS(=O)(=O)C1 (stereo not drawn),-13% (inactive),–
CC(C)(C)c1ccc(C(=O)NN=C2CCCCC2)cc1,27.1% (inactive),–
Cc1ccc2c(c1)-c1c(cnn1CC(=O)N(C)c1ccccc1Cl)CO2,-4.49% (inactive),–
O=C(NC(=S)NC1CCCCC1)c1ccc(Cl)cc1,-10.9% (inactive),–
Cc1cccc2nnc(N3CCN(C(=O)c4ccc(F)c(F)c4)CC3)n12,–,28.2 µM (active)
COc1ccc(-c2cc(N3CCN(C(=O)Cc4cccc(OC)c4)CC3)n[nH]2)cc1,-10.2% (inactive),–
COc1cccc(NC(=O)Cn2c(=O)cc(C)c3c(C)nn(-c4cccc(F)c4)c32)c1,10.7% (inactive),–
CCCOCCCNC(=O)c1c(C)noc1-c1cc(OC)c(OC)c(OC)c1,–,28.2 µM (active)
Cc1noc(C)c1COc1ccc(C(=O)NCCOc2ccccc2)cc1,22.7% (inactive),–
Cc1ccncc1C(=O)N1CCC(Cn2c(C)cnc2-c2cccnc2)CC1,-18.9% (inactive),–
COCC1CN(C(C)=O)CC12CCN(C(=O)NCc1cccc(OC)c1)CC2 (stereo not drawn),-16.7% (inactive),–
CN(Cc1cccs1)C(=O)Cc1c[nH]c2ccccc12,2.68% (inactive),–

SMILES,"activity change, negative = inhibition",Potency
CC(C)c1nc(CNC(=O)c2ccc(N(C)C)nc2)no1,-12.7% (inactive),–
COc1ccc(-c2cc3nc4c(c(=O)n3[nH]2)CCN(C(=O)c2ccccc2C)C4)cc1,–,20 µM (active)
CC(NC(=O)c1ccc2c(c1)CCCC2)c1ccccc1 (stereo not drawn),18.5% (inactive),–
O=C(CSc1nc(-c2ccc(F)cc2)cc(C(F)(F)F)n1)NC1CCCC1,7.5% (inactive),–
COc1cccc(CNC(=O)CC(C)CC(=O)O)c1 (stereo not drawn),-3.92% (inactive),–
CCc1ccc(CN(C(=O)c2cc(=O)c3cc(C)cc(C)c3o2)C2CCS(=O)(=O)C2)cc1 (stereo not drawn),-0.964% (inactive),–
NC(=O)c1ccc(OC2CCN(C(=O)CCc3ccccc3)C2)nc1 (stereo not drawn),0.563% (inactive),–
Cc1noc(-c2cccc(OC3CN(C(=O)NCCc4ccccc4)C3)c2)n1,11.7% (inactive),–
O=C(Nc1cccc(Cl)c1)[C@@H]1C[C@H](c2ccc(F)cc2)N([S+](=O)([O-])C2CC2)C1,-4.57% [at 86.2 µM] (inactive),–
CCc1nc(-c2ccc(OC3CCN(C(=O)Cc4c[nH]c5ccccc45)C3)cc2)no1 (stereo not drawn),7.34% (inactive),–
COC(=O)[C@@H]1Cc2c([nH]c3ccccc23)[C@H]2C[C@@H](NCCN3CCOCC3)C[C@@H](c3ccccc3F)N21,–,17.8 µM (active)
CCOc1ccc(-c2nc(S(=O)(=O)c3ccc(F)cc3)c(NC)o2)cc1,13.1% (inactive),–
COc1ccc(CN2CC(Oc3ccc(OC)cc3)C2)cc1,29.7% [at 149 µM] (inactive),–
CCc1ccc(-n2nc(C)c3c(C(F)(F)F)cc(OCC(=O)NC(C)C)nc32)cc1,2.73% (inactive),–
O=C(NCC1CC1)c1ccc(F)cc1,17.1% (inactive),–
Cc1nc2sc3c(c2c2nc(-c4ccc(O)cc4)nn12)CC(C)(C)OC3,-15.1% (inactive),–
CCc1ccc(CCC(=O)NC)cc1,7.21% (inactive),–
CN1CCC(N2CC[C@H](c3nc4ccccc4s3)C2)CC1,–,28.2 µM (active)
COc1ccc(Oc2c(C)oc3cc(OCC(=O)NCc4ccccc4)ccc3c2=O)cc1,-5.87% (inactive),–
COc1cccc(CNC(=O)N2CCCC3(C2)Nc2cccnc2NC3=NC2CCCC2)c1 (stereo not drawn),–,28.2 µM (active)
Cc1cn2nc(C(=O)Nc3ccc(F)cc3F)cc2c(N(C)Cc2ccccc2)n1,-3600% (inactive),–
CCS(=O)(=O)N1CCC(NS(=O)(=O)c2ccsc2C(=O)OC)CC1,-5.24% (inactive),–
CCCNc1ccc2nnc(C)n2n1,-29.1% (inactive),–
O=C(/C=C/c1ccccc1)Nc1cccc2c1CCCC2,24.1% (inactive),–
Cc1ccc(NC(=O)CN(C)C(=O)c2nc(-c3ccccc3)oc2C)cc1,8.05% (inactive),–
COc1ccc(OC2CCN(C(C)=O)CC2)c(C(=O)NCCc2ccccc2OC)c1,–,25.1 µM (active)
